High-throughput results from PubChem.
Dicer inh = human Dicer pre-microRNA cleavage inhibition. cat-ELCCA pre-miR-21 Dicer processing, chemiluminescence; stronger effect = higher value. z-score at 25 µM. AID 1347074. 47,000 compounds, 6% hits. Q9UPY3; in the data active = z-score above about 3, passing the limit was not always enough;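 note: plate controls were vehicle for no effect and no enzyme for full effect; higher signal means more uncleaved substrate so more Dicer inhibition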
Target sequence (Q9UPY3 whole entry, looked up): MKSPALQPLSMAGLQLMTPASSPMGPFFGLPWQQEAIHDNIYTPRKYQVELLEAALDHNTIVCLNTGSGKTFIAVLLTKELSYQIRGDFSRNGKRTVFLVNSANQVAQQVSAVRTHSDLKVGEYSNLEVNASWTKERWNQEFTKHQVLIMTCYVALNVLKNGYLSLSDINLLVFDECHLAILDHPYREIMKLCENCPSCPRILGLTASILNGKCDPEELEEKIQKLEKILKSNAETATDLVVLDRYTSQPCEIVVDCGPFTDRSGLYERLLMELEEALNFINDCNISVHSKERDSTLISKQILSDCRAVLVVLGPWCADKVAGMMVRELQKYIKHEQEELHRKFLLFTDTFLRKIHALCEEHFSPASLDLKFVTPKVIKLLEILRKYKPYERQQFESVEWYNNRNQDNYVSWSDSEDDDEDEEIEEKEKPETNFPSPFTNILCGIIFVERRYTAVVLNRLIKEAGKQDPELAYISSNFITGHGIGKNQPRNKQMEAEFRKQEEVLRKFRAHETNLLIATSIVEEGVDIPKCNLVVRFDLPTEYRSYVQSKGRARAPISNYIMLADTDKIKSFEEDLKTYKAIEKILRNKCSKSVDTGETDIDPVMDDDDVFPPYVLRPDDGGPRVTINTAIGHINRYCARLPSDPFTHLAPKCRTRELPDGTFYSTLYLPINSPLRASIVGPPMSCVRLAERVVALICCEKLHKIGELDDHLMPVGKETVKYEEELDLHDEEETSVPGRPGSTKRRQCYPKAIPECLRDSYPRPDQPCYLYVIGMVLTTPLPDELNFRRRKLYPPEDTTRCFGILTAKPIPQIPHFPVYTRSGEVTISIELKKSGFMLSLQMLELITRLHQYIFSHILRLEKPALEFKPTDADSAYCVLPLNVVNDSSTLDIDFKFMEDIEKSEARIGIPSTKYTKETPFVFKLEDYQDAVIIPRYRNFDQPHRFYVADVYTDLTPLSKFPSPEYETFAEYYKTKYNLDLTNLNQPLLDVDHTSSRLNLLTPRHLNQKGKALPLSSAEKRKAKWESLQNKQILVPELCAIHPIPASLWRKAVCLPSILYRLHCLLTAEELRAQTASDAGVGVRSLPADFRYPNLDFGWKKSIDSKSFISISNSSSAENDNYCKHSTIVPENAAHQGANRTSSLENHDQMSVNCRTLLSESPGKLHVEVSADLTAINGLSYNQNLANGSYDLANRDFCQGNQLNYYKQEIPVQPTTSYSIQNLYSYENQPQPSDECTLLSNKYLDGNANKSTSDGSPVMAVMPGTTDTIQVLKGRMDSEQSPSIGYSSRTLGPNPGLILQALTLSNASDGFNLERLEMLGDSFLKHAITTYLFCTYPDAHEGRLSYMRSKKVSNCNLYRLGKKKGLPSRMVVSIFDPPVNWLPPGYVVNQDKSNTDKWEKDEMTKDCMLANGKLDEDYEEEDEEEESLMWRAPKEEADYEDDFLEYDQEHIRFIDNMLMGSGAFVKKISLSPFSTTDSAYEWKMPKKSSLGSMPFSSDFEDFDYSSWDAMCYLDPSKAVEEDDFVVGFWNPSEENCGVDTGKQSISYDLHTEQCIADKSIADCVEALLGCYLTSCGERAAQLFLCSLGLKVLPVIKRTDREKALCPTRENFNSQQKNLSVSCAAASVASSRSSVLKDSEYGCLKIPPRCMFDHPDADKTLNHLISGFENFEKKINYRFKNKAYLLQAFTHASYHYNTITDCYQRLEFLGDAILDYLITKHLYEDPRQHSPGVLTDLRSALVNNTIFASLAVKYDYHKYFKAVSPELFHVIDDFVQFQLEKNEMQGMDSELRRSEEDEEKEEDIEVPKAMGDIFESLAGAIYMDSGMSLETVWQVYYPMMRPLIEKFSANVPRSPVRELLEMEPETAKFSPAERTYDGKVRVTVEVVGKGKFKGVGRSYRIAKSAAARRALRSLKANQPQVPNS
Active calls of the source: *. Shown is part of a subset that was picked to be rich in hits.

SMILES	Dicer inh
CCOc1cc(C2C(C(=O)OCCSCC)=C(C)NC3=C2C(=O)CC(C)(C)C3)ccc1O (stereo unspecified)	1.18
Cc1cc(C)cc(Oc2coc3cc(OC(C)C(=O)OCC(C)C)ccc3c2=O)c1 (stereo unspecified)	3.61*
O=C(O)CCC(=O)c1ccc2c(c1)OCCCO2	1.2
COc1ccc(OCc2nnc3n2N=C(c2ccc(OC)cc2)CS3)cc1	5.17*
CS(=N)c1ccsc1 (stereo unspecified)	0.76
COC(=O)C1=C(NC(=O)c2cccc(Br)c2)CCS1	-0.53
N#C/C(=C\Nc1cc(Cl)cc(Cl)c1)S(=O)(=O)c1ccccn1	-4.24
CN1CCN(c2nc3c(c(=O)n(C)c(=O)n3C)n2Cc2c(F)cccc2Cl)CC1	0.87
Cn1c2ccccc2c2nnc(SCC(=O)O)nc21	0.4
C#CCOC(=O)Nc1cc(C(F)(F)F)cnc1OC	-2.54
COC(=O)c1sccc1NNS(=O)(=O)c1ccccc1	0.65
CC(C)(C)c1ccc2c(c1)CN(c1cccc(C(=O)O)c1)CO2	-0.89
O=C1CSC(=S)N1c1ccc(Cl)cc1	2.59
CCOc1cc(C(Nc2cc(C)ccn2)c2ccc3cccnc3c2O)ccc1OC (stereo unspecified)	-0.73
CCC(=O)Nc1sc2c(c1C(=O)Nc1ccc(Cl)cc1)CCC2	0.55
CCOC(=O)CC(=O)CSc1nc(N)c2c3c(sc2n1)CCC3	-0.06
Cn1c(NCCCO)nc2c(c1=O)C1(CCCCC1)Cc1ccccc1-2	0.39
Cc1cc(Br)ccc1NC(=O)C1Sc2nnc(C)n2NC1c1ccc(F)cc1 (stereo unspecified)	0.43
COC(=O)c1sc2nc(C(OC)OC)ccc2c1N	0.4
O=C(COc1ccccc1Br)Nc1ccc2c(c1)OCO2	1.04
Nc1c(C(=O)Nc2ccc(Cl)cc2)sc2nc3c(cc12)CCC3	-0.04
COC(=O)c1c(NC(=O)c2c(OC)cccc2OC)sc2c1CCC2	1.48
COc1ccc(NS(=O)(=O)c2cccc(S(=O)(=O)c3ccc(Cl)cc3)c2)cc1	3.43*
Cn1c(=O)c2c(-c3ccccc3)n(C(CO)(CO)CO)cc2n(C)c1=O	0.81
CNC(=S)N/N=C/c1c(O)ccc2ccccc12	0.57
SMILES	Dicer inh
COC(=O)/C=C(/c1ccccc1)n1cnc2ccccc21	-0.98
C=CCN1C(=O)C2(/C(=C(/O)c3ccc(OCC)cc3)C(=O)C(=O)N2CCOC)c2ccccc21 (stereo unspecified)	2.44
CN(C)/C=N/NS(=O)(=O)c1ccccc1	-0.67
CC1CCC2C(=O)N(c3ccc(Oc4ccccc4)cc3)C(=O)C2C1 (stereo unspecified)	1.64
Cc1ccc(-c2nc3cc(N)ccc3o2)cc1	4.69*
Cc1ccc(C(=O)Nc2cc(C#N)c3sc4ccccc4n3c2=O)cc1	4.77*
CCCCc1nc(SCC(=O)Nc2nc3c(s2)CCCC3)n[nH]1	0.87
O=C(O)Cn1c(SCc2ccccc2)nc2ccccc21	1.23
CN(CCOC(=O)c1cc2ccccc2oc1=O)c1ccc(C(F)(F)F)cc1[N+](=O)[O-]	0.08
Cc1onc(-c2c(Cl)cccc2Cl)c1CSC(=S)N(C)C	6.63*
CCOC(=O)C1=C(C)NC2=C(C(=O)CC(c3ccc(Cl)cc3)C2)C1c1ccc(OCC)cc1 (stereo unspecified)	3.37*
Cc1nn(-c2ccccc2)c2[nH]c3ccccc3c(=O)c12	1.32
O=c1oc(-c2ccc(-c3ccccc3)cc2)nc2ccccc12	0.22
CCOC(=O)c1c(C)oc2ccc(OCc3ccc(Br)cc3)cc12	0.4
COc1ccc(Oc2c(C(F)(F)F)oc3cc(OC(C)C(=O)OC(C)C)ccc3c2=O)cc1 (stereo unspecified)	-0.49
Cc1c(Cl)cccc1NC(=S)NNC(=O)CC#N	0.63
CNC(=S)N/N=C/c1ccccc1O	1.42
O=C(Nc1ccccc1F)c1ccc([N+](=O)[O-])o1	-0.41
Cc1ccc2nc(S/C=C/C(=O)c3cccc(Br)c3)[nH]c2c1	3.53*
C=CCc1c(C)nc(SC)nc1Nc1ccc(C)cc1	5.74*
O=S(=O)(c1ccc(Br)s1)N1CCC(C(c2ccccc2)c2ccccc2)CC1	0.14
CCOC(=O)C1=C(O)CCN(C)C1	13.6*
CCOC(=O)c1cnc(Nc2cccc(Cl)c2)nc1C(F)(F)F	1
COc1ccc(OCc2nnc3n2N=C(c2ccc(C)cc2)CS3)cc1	1.64
CCOC(=O)C(=CNc1nc(-c2cc(C#N)c(=O)[nH]c2C)cs1)C(=O)OCC	-0.22
SMILES	Dicer inh
O=C1NC(c2ccc(Cl)cc2)Nc2ccccc21 (stereo unspecified)	-0.49
Cc1ccc(Cc2cc(-c3ccc(C)cc3)n[nH]c2=O)cc1	-0.37
CSc1nc2cc(C(C)(C)C)nn2c(N)c1S(=O)(=O)c1ccc(Cl)cc1	0.79
Nc1nc(SCC(=O)NCCCO)nc2sc3c(c12)CCCC3	0.12
CC1CCN(S(=O)(=O)c2cccc3c(S(=O)(=O)N4CCC(C)CC4)cccc23)CC1	-0.72
CN(C1CCCCC1)S(C)(=O)=O	0.2
O=C1CC(Nc2ccc(F)cc2)C(=O)N1c1ccc(N2CCCCC2)cc1 (stereo unspecified)	-0.19
O=C(CC1(O)C(=O)N(Cc2ccccc2)c2ccccc21)c1ccc(Cl)cc1 (stereo unspecified)	3.05*
CC(C)Nc1nc(NC(C)C)nc(N(C)C#N)n1	6.95*
CC1CCN(c2nc3ccccc3nc2SCC(=O)NCC2CCCO2)CC1 (stereo unspecified)	1.64
OCc1nc2ccccc2n1Cc1cccc(Br)c1	-0.25
C=CCOc1cc(=O)[nH]c2ccccc12	4.68*
O=C(O)c1c(N2CCCCC2)ccc([N+](=O)[O-])c1N1CCCCC1	-0.06
Cc1csc2sc(/C=C(\C#N)S(=O)(=O)c3cccs3)c(C)c12	0.35
O=C(NC(=S)NCCc1ccccn1)c1ccccc1	3.07*
CN(C(=O)CSc1ccc(Cl)cc1)c1ccc(F)cc1F	0.24
COc1cccc(/C=N/n2cnc3sc(-c4ccccc4)cc3c2=O)c1	2.16
Cn1ncc(C(=O)O/N=C(\N)c2cc(C(F)(F)F)cc(C(F)(F)F)c2)c1-n1cccc1	-1.24
Nc1nc(-c2ccc(Cl)cc2)nn1S(=O)(=O)c1ccccc1	1.76
CCOc1ccc(-c2nn3c(-c4ccccc4Cl)nnc3s2)cc1	1.34
O=C(NCCN1CCOCC1)c1cc2nc3c(c(C(F)(F)F)n2n1)CCc1ccccc1-3	4.34*
O=C(NCC1NCCc2ccccc21)C1CCCCC1 (stereo unspecified)	1.51
Cn1c(=O)c2c(nc(Cl)n2Cc2ccc(C(C)(C)C)cc2)n(C)c1=O	15.6
Cc1ccc(C(=O)/C=C/S/C=C/C(=O)c2ccc(C)cc2)cc1	-1.9
COC(=O)CSc1nc2ccc(Cl)cc2s1	0.92
Cn1c2c(c(=O)[nH]c1=O)C(c1cccc(F)c1)C1=C(N2)c2ccccc2C1=O (stereo unspecified)	0.01
